Experimental data: PubChem BioAssay AID624170 (National Center for Advancing Translational Sciences (NCATS), 2012)
“And” between values parts separate entries of the source, which are not always exact repeats. Equal values may be shown once. The campaign covered roughly 410,000 compounds. About 850 (0.21%) were called active. About 2% were inconclusive and are not listed. This is one part of a sample in which actives are shown more often than they occur. Calls come from the whole dose curve; as a rule, active = well fitted inhibition curve with a large enough effect; inconclusive = small, poorly fitted or top-dose-only effect, or another doubt; inactive = no such curve, though single readings can be large or run the other way. More than one record can exist for a structure, and the calls need not agree.

molecular target: Glutaminase kidney isoform, mitochondrial (Homo sapiens) (UniProt O94925); test: qHTS for Inhibitors of Glutaminase (GLS); conditions: GLS enzymatic activity, qHTS titration; series mostly up to 45.5 µM; activity change, negative = inhibition: at the top concentration
Excerpt: Glutaminase (GLS) catalyzes the hydrolysis of glutamine into glutamate and ammonia. It plays a critical role in glutaminolysis, which is an important energy source for proliferating cells. It was shown that c-Myc, an oncogenic transcription factor known to regulate microRNAs and to stimulate cell proliferation, increases glutamine metabolism by stimulating the expression of GLS via direct suppression of miR23a and miR23b.
GLS is also thought to play a pathogenic role on HAD using a human HIV-1 infected macrophage system. […] GLS inhibition limits glutamate release and provides neuroprotection against HIV-1 infected macrophages.
The overall goal of this project is to identify small molecule inhibitors of GLS through quantitative high throughput screening (qHTS) of the MLSMR. A validated potent and selective inhibitor can be used as a tool molecule to further study the pharmacology of its target as well as explore its potential therapeutic application in cancer and inflammatory neurological disorders, such as HIV1-associated dementia (HAD) and multiple sclerosis.
NIH Chemical Genomics Center [NCGC]
NIH Molecular Libraries Probe Centers Network [MLPCN]
Assay Submitter (PI): Barbara S. Slusher, Johns Hopkins University
Three 3 uL of hKGA is dispensed into black well 1536-well plates in 45 mM KH2PO4 (pH 8.2), 0.02% Tween-20. Then 23 nL of compounds are added through pin tool transfer. To this, 1 uL of 1mM L-Glutamine and 1 uL of a solution of L-Glutamateoxidase, HRP, Amplex red are added. Plate is centrifuged for 25 sec before an initial fluorescence read is obtained on the ViewLux, after 30 min of RT incubation, the final read is taken on the ViewLux.
% is set by controls: 0 for no effect and ±100 for the full control effect; potency is the fitted concentration of half-maximal effect.

Chain of Glutaminase kidney isoform, mitochondrial (Homo sapiens) (O94925 whole entry, looked up, canonical isoform): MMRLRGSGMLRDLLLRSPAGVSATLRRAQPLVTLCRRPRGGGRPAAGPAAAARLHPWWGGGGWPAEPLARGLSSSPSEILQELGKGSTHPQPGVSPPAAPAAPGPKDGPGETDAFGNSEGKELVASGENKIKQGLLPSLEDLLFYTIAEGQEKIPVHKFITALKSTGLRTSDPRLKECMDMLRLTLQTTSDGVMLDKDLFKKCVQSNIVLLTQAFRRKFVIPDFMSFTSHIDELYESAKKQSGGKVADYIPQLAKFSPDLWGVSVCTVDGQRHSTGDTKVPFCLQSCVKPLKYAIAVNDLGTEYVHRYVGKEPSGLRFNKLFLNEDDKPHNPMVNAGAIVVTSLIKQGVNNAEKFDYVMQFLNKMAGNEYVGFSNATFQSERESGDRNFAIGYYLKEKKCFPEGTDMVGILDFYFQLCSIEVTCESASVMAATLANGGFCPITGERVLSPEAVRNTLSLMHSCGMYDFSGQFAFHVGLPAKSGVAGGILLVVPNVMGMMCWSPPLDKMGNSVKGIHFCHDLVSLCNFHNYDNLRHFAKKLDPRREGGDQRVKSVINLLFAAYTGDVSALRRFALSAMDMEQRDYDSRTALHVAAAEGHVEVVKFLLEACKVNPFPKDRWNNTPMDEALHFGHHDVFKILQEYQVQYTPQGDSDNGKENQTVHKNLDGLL

Activity change, negative = inhibition, inactive:
CCOC(=O)c1ccc(NC(=O)CSc2nc3c([nH]c4ccccc43)c(=O)n2C)cc1 -2.03%, CCOc1ccc(-n2c(SCC(=O)NCc3ccccc3)nc3n[nH]c(C)c3c2=N)cc1 -24.6%, CC(C)c1ccc(NS(=O)(=O)c2ccc3[nH]cc(C(=O)NC4CCCC4)c(=O)c3c2)cc1 -9.07%, C[C@H]1C[C@H]2[C@@H]3CCC4=CC(=O)C=C[C@]4(C)[C@@H]3C(=O)C[C@]2(C)[C@@]1(O)C(=O)CO 10.2%, C[C@@H]1C[C@H]2[C@@H]3C[C@H](F)C4=CC(=O)C=C[C@@]4(C)[C@]3(F)[C@H](O)C[C@]2(C)[C@@]1(O)C(=O)CO 0.486% [at 20 µM], COc1cc(/C=C/C(=O)O)cc(S(=O)(=O)Nc2ccccc2SC)c1OC 22.4%, Cc1c(Cl)cccc1NC(=O)C1CCCN(c2ncnc3onc(C)c23)C1 (configuration not stated) -6.23%, O=P(O)(O)OC[C@H](O)CO -1.43%, COc1ccc(N2CCN(c3cc(C)nc4nncn34)CC2)cc1 54.9%, COc1ccc(OC)c([C@H](O)CNC(=O)CN)c1 -13.6% [at 20 µM], CC(C)(C)c1ccc(S(=O)(=O)N2CCN(C(=O)c3cc(-c4ccc(Br)cc4)n[nH]3)CC2)cc1 1.4%, FCOC(C(F)(F)F)C(F)(F)F -0.0238%, COc1ccc(-n2c(SCC(=O)Nc3ccc(Cl)c(C)c3)nc3n[nH]c(C)c3c2=N)cc1 -1.2%, COC(=O)Cc1ccc(OCC(=O)NC2CCCC2)cc1 5.37%, CCOC(=O)CN1C(C(=O)c2ccccc2)=C(OC(=O)C(C)(C)C)c2ccccc2S1(=O)=O -4.55%, CCCOc1ccc(/C(O)=C2/C(=O)C(=O)N(CCN(C)C)C2c2ccc(OC)c(OC)c2)cc1 (configuration not stated) 9.91%, Cc1cc(C)c2sc(NC(=O)c3ccc(S(=O)(=O)N4CCCC4)cc3)nc2c1 3.27%, CCOc1ccc(N/C(N)=N/c2nc(C)c(C)c(=O)[nH]2)cc1 4.49%, CC1(C)OC2CC(=O)OC[C@@]23C1CC(=O)[C@]1(C)C3CC[C@@]2(C)C(c3ccoc3)OC(=O)C3O[C@@]321 (some centres not stated) -16.2%, CCN(C(=O)COC(=O)/C=C/c1nc2ccccc2s1)C1CCS(=O)(=O)C1 (configuration not stated) -13.8%, COc1ccc(C2=NOC3(CC(=O)N(c4ccc(Cl)cc4)C3=O)C2)c(OC)c1 (configuration not stated) 0.557%, CC[C@]1(C)CC(=O)NC1=O 0.282%, OCC(CO)NC1C[C@](O)(CO)[C@@H](O)[C@H](O)[C@H]1O (some centres not stated) -5.08%, CC(=O)OCC(=O)[C@@]1(O)CC[C@@H]2[C@H]3CCC4=CC(=O)C=C[C@]4(C)[C@]3(F)[C@@H](O)C[C@@]21C 1.13% [at 20 µM], Cc1cccc(C)c1NC(=O)NC1=CCCN1C -6.33%, COc1ccc(OC)c(-c2noc(N3CCN(c4cc(Cl)ccc4C)CC3)n2)c1 -13%, CC1(C)S[C@@H]2[C@H](NC(=O)COc3ccccc3)C(=O)N2C1C(=O)OCc1ccccc1 (some centres not stated) 4.77%, COCCCn1c(SCC(=O)NC2CCCC2)nnc1-c1ccccc1 -2.76%, COc1ccc(Cl)cc1S(=O)(=O)Nc1cccc(C(=O)O)c1 13.6%, CCCC(=O)O[C@]1(C(=O)COC(=O)CC)CC[C@@H]2[C@@H]3CCC4=CC(=O)CC[C@]4(C)[C@H]3[C@@H](O)C[C@@]21C -15.3%, O=C(O)c1ccc2c(c1)N(Cc1ccc(F)cc1)C(=O)c1ccccc1S2=O (configuration not stated) -6.31%, Cc1ccccc1C(=O)N(Cc1ccc(N(C)C)cc1)CC1CCCO1 (configuration not stated) 16.2%, CCOC(=O)c1cc2c(=O)n3ccccc3nc2n(CC2CCCO2)c1=NC(=O)c1ccc(C(C)(C)C)cc1 (configuration not stated) 1.12%, Cc1ccc(Cl)cc1NC(=O)CCC(=O)N1CC(C)Sc2ccccc21 (configuration not stated) 8.36%

Potency, inactive and 8.91 µM (active):
CC1(C)SC2C(NC(=O)COc3ccccc3)C(=O)N2C1C(=O)O (configuration not stated)

Potency, active:
Oc1ccc(/C=N/Nc2ccc(C(F)(F)F)cn2)cc1O 11.2 µM, FC(F)(F)C1CCCN(c2nsc3ccccc23)C1 (configuration not stated) 7.94 µM, COc1cc(OC)c(S(=O)(=O)Nc2ccccc2C(=O)O)cc1S(=O)(=O)Nc1ccccc1C(=O)O 5.62 µM, O=C(Nc1ccccc1)c1nnsc1S(=O)(=O)c1ccc(Cl)cc1 14.1 µM, CCNCCC(=O)N1c2ccccc2Sc2ccc(NC(=O)OCC)cc21 11.2 µM, Cc1ccc(NC(=O)Cn2sc3ccccc3c2=O)cc1 7.08 µM, CCOc1ccc(-n2c(O)c(/C=N/Nc3nnc(C)c(=O)[nH]3)c3ccccc3c2=O)cc1 10 µM
